Measurements from the supplement of paper PMC6555819.

Experiments:
Assay in all cases: PBM binding z-score (relative to random genomic background probes); higher = stronger binding; sequences stand for … in GC…GCGATTGACAGCGTAGAATGAAGG
[1] = test system: PPARg:RXRa DBDmut IVT, anti-RXR (DBD mutation: RXRa K156A/R161A, NR concentration 270 nM, RXRa partner concentration 90 nM)
In short: (§1)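 Random background probes are the reference for binding z-scores. These scores derive from regression-normalized fluorescence on custom Agilent 4×180K protein-binding microarrays incubated 1 h with ligand-free nuclear receptor dimers. Binding was detected with antibodies against each partner (one per run).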

[2] = test system: PPARg:RXRa IVT, anti-PPARg (NR concentration 270 nM, RXRa partner concentration 90 nM)
In short: as §1

[3] = test system: PPARg DBDmut:RXRa IVT, anti-PPARg (DBD mutation: PPARg1 K132A/R137A, NR concentration 270 nM, RXRa partner concentration 90 nM)
In short: as §1

[4] = test system: PPARg DBDmut IVT, anti-PPARg (DBD mutation: PPARg1 K132A/R137A, NR concentration 270 nM)
In short: as §1

[5] = test system: PPARg homodimer (NR concentration 180 nM)
In short: as §1

[6] = test system: PXR:RXRa (NR concentration 270 nM, RXRa partner concentration 90 nM)
In short: as §1

[7] = test system: PXR homodimer (NR concentration 270 nM)
In short: as §1

[8] = test system: RARa:RXR (NR concentration 270 nM, RXRa partner concentration 90 nM)
In short: as §1

[9] = test system: RARa homodimer (NR concentration 270 nM)
In short: as §1

[10] = test system: RARb:RXRa (NR concentration 270 nM, RXRa partner concentration 90 nM)
In short: as §1

[11] = test system: RARb homodimer (NR concentration 270 nM)
In short: as §1

[12] = test system: RARg:RXRa (NR concentration 270 nM, RXRa partner concentration 90 nM)
In short: as §1

[13] = test system: RARg homodimer (NR concentration 270 nM)
In short: as §1

[14] = test system: RXRa DBDmut IVT, anti-RXR (DBD mutation: RXRa K156A/R161A, NR concentration 90 nM)
In short: as §1

[15] = test system: RXRa homodimer (NR concentration 180 nM)
In short: as §1

[16] = test system: THRa:RXRa (NR concentration 90 nM, RXRa partner concentration 90 nM)
In short: as §1

[17] = test system: THRa homodimer (NR concentration 90 nM)
In short: as §1

[18] = test system: VDR homodimer (NR concentration 270 nM)
In short: as §1

Sequence | PBM binding z-score [1] | PBM binding z-score [2] | PBM binding z-score [3] | PBM binding z-score [4] | PBM binding z-score [5] | PBM binding z-score [6] | PBM binding z-score [7] | PBM binding z-score [8] | PBM binding z-score [9] | PBM binding z-score [10] | PBM binding z-score [11] | PBM binding z-score [12] | PBM binding z-score [13] | PBM binding z-score [14] | PBM binding z-score [15] | PBM binding z-score [16] | PBM binding z-score [17] | PBM binding z-score [18]
CCTAGGAGGACAGAAGGTCAGAGCTGTCCGCTTT | 0.0548 | 0.781 | -1.45 | -0.918 | 0.868 | 1.59 | -0.0903 | 1.98 | 0.629 | 3.02 | 3.34 | 3.28 | 2.78 | 0.179 | 1.84 | 2.25 | -0.21 | -0.00238
CCTTACGGGTCACCAGGTTATAGCACGACGAGCG | 3.46 | 5.18 | 0.0764 | -0.404 | 2.34 | 3.72 | -0.0319 | 4.62 | 1.27 | 4.27 | 3.75 | 5.68 | 5.33 | 0.805 | 6.06 | 3.45 | 0.878 | 1.09
CGTCCAAGGTCAGAGAGGTCAGTGATTGCCGAGT | 3.12 | 3.08 | -0.867 | -0.653 | 4.12 | 5.79 | 10.6 | 4.66 | 1.54 | 5.09 | 5.16 | 6.26 | 7.26 | 3.31 | 5.33 | 4.13 | 3.03 | 5.48
AGTCAAAGTTCAGGACGAGGTGACGTAAAGCACG | -0.365 | 2.55 | -0.0177 | -0.0513 | 2.73 | 3.51 | 1.23 | 3.58 | 0.938 | 4.46 | 3.64 | 5.69 | 5.15 | 3.18 | 3.53 | 3.93 | 1.83 | 2.66
CCAGACAGGTGAAAGGTAACTCATTCTGGTACGC | 2.34 | 3.01 | -0.114 | -0.175 | 1.3 | 1.12 | 0.37 | 2.12 | 1.09 | 1.4 | 0.992 | 1.41 | 0.877 | 0.192 | 2.12 | 1.13 | 0.167 | 0.0322
GTACCAAGGAGAATAGGTCGTTGATGAGTAGGCG | -0.462 | -0.173 | -1.64 | -0.217 | 0.315 | 0.103 | -0.146 | 0.0615 | 0.574 | 0.136 | 0.0836 | 0.268 | 0.222 | -0.343 | 0.654 | -0.111 | -0.986 | -0.123
TAGCCTAGGTCATTCAGGGGCCCGTATAGAAAGC | 1.73 | 2.64 | 0.467 | 0.786 | 1.25 | 2.01 | -0.334 | 2.84 | -0.527 | 3.47 | 2.42 | 4.22 | 3.89 | 1.39 | 2.77 | 3.61 | 0.839 | 1.32
ACAGACAGGTGATGAAGGTAACGCAGGCTATCAT | -0.0406 | 0.365 | -0.0492 | 0.0429 | -0.243 | -0.376 | 0.103 | -0.27 | -0.271 | 0.179 | 0.353 | 0.208 | 0.319 | -0.195 | 0.253 | 0.435 | -0.159 | -0.267
